Data as given in PubChem BioAssay (NCI).
About 83,000 compounds went through this panel and 20% of them were active in at least one assay; those are over-represented in the sample as a whole.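 Each cell line was grown in a 96-well plate and treated with one concentration of compound for 48 hours. Values below 10 were considered active.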 The source made the active and inactive calls.

Key:
Experiment in all cases: NCI-60 one-dose screen, 48 h (100 = growth as untreated, 0 = no growth, -100 = all killed)
Settings in all cases: 10 µM unless noted
SR leukemia = system: SR leukemia
OVCAR-8 ovarian = system: OVCAR-8 ovarian
OVCAR-5 ovarian = system: OVCAR-5 ovarian
OVCAR-4 ovarian = system: OVCAR-4 ovarian
SK-OV-3 ovarian = system: SK-OV-3 ovarian
IGROV1 ovarian = system: IGROV1 ovarian
OVCAR-3 ovarian = system: OVCAR-3 ovarian
HS 578T breast = system: HS 578T breast
NCI/ADR-RES ovarian = system: NCI/ADR-RES ovarian
RPMI-8226 leukemia = system: RPMI-8226 leukemia

Measured: growth

O=C(Nc1ccccc1)P(=O)(O)c1ccccc1
inactive: SR leukemia 98% | OVCAR-8 ovarian 92.4% | OVCAR-5 ovarian 92.9% | OVCAR-4 ovarian 105% | SK-OV-3 ovarian 113% | IGROV1 ovarian 121% | OVCAR-3 ovarian 104% | HS 578T breast 107% | NCI/ADR-RES ovarian 99.4%

CCOC(=O)c1sc(NC(=O)COc2cccc(/C=C3\Cc4ccc(Cl)cc4C3=O)c2)nc1C
inactive: SR leukemia 114% | RPMI-8226 leukemia 57.5% | OVCAR-5 ovarian 101% | OVCAR-4 ovarian 118% | SK-OV-3 ovarian 114% | OVCAR-3 ovarian 120% | HS 578T breast 110% | NCI/ADR-RES ovarian 97%

C1CCC(C(CC2CCCCN2)C2CCCCC2)CC1 (stereo unspecified)
inactive: OVCAR-4 ovarian 28.8% | HS 578T breast 57% | NCI/ADR-RES ovarian 14.3%
active: SR leukemia -39.7% | RPMI-8226 leukemia 5.39% | SK-OV-3 ovarian -52.3% | IGROV1 ovarian 6.73% | OVCAR-3 ovarian -3.79%

CCN(CC)CCCCCCCNc1c2ccc(Cl)cc2nc2ccc(OC)cc12
active: SR leukemia -16.5% | OVCAR-8 ovarian -41.8% | OVCAR-5 ovarian -8.18% | OVCAR-4 ovarian -43% | SK-OV-3 ovarian -30.7% | IGROV1 ovarian -64.3% | OVCAR-3 ovarian -39.6% | HS 578T breast -42.7%
inactive: NCI/ADR-RES ovarian 12.7%

CCOC(=O)C1C(=O)NC(C(=O)OCC)(C(=O)OCC)C1CC (stereo unspecified)
inactive: SR leukemia 107% | OVCAR-8 ovarian 108% | OVCAR-5 ovarian 105% | OVCAR-4 ovarian 110% | SK-OV-3 ovarian 112% | IGROV1 ovarian 124% | OVCAR-3 ovarian 125% | HS 578T breast 129% | NCI/ADR-RES ovarian 113%

COc1ccc2c(c1)c(CC(=O)[Se]C)c(C)n2C(=O)c1ccc(Cl)cc1
inactive: SR leukemia 13.4% | RPMI-8226 leukemia 62.6% | OVCAR-5 ovarian 36.8% | OVCAR-4 ovarian 37.2% | SK-OV-3 ovarian 40.7%
active: IGROV1 ovarian -3.14% | OVCAR-3 ovarian -12.4% | HS 578T breast 8.49% | NCI/ADR-RES ovarian 3.71%

O=C(COc1ccc(/C=C2\Cc3ccccc3C2=O)cc1)c1ccc(Cl)cc1
inactive: SR leukemia 117% | RPMI-8226 leukemia 90.3% | OVCAR-5 ovarian 102% | OVCAR-4 ovarian 112% | SK-OV-3 ovarian 112% | OVCAR-3 ovarian 128% | HS 578T breast 105% | NCI/ADR-RES ovarian 92.6%

Cc1ncc(C(=O)Nc2ccc(CN3CCN(C)CC3)c(C(F)(F)F)c2)cc1C#Cc1cncc2ncccc12
active: SR leukemia -13.2%
inactive: RPMI-8226 leukemia 49.7% | OVCAR-5 ovarian 69% | OVCAR-4 ovarian 51.7% | SK-OV-3 ovarian 68.4% | OVCAR-3 ovarian 83% | HS 578T breast 47.9% | NCI/ADR-RES ovarian 86.8%

COc1ccc(NC(=O)c2ccc(-c3ccccc3)cc2)c(C(N)=O)c1
inactive: SR leukemia 72.2% | RPMI-8226 leukemia 96.3% | OVCAR-5 ovarian 112% | OVCAR-4 ovarian 115% | SK-OV-3 ovarian 98.5% | IGROV1 ovarian 102% | OVCAR-3 ovarian 96.6% | HS 578T breast 104% | NCI/ADR-RES ovarian 98.2%

O=C1/C(=C\c2coc3ccccc3c2=O)c2ccccc2N1c1c(Cl)cccc1Cl
inactive: SR leukemia 19.5% | OVCAR-8 ovarian 31.6% | OVCAR-5 ovarian 102% | OVCAR-4 ovarian 49.5% | SK-OV-3 ovarian 74.8% | IGROV1 ovarian 48.7% | OVCAR-3 ovarian 16.8% | HS 578T breast 27.4% | NCI/ADR-RES ovarian 36.1%

O=CN1N=C(c2ccc(Cl)cc2)CC1c1cccc(Nc2ccnc3cc(Cl)ccc23)c1 (stereo unspecified)
active: SR leukemia 1.88% | NCI/ADR-RES ovarian 2.47%
inactive: RPMI-8226 leukemia 13.4% | OVCAR-5 ovarian 34.6% | OVCAR-4 ovarian 29.2% | SK-OV-3 ovarian 19.2% | IGROV1 ovarian 34.4% | OVCAR-3 ovarian 16.3%

C[N+]1(C)C2CC[C@@H]1CC(OC(=O)C(O)c1ccccc1)C2 (stereo partly specified)
inactive: SR leukemia 115% | OVCAR-8 ovarian 108% | OVCAR-5 ovarian 106% | OVCAR-4 ovarian 110% | SK-OV-3 ovarian 117% | IGROV1 ovarian 103% | OVCAR-3 ovarian 121% | HS 578T breast 119% | NCI/ADR-RES ovarian 103%

Clc1ccc2[nH]cc(-c3cncn3CCc3ccccc3)c2c1
inactive: SR leukemia 41% | RPMI-8226 leukemia 22.6% | OVCAR-5 ovarian 74.7% | OVCAR-4 ovarian 14.2% | SK-OV-3 ovarian 41.1% | IGROV1 ovarian 69.3% | OVCAR-3 ovarian 55.4% | HS 578T breast 51.3% | NCI/ADR-RES ovarian 51.1%

CCCc1n(Cc2ccc3ccccc3c2)cc[n+]1Cc1ccc2ccccc2c1
active: SR leukemia -38.1% | RPMI-8226 leukemia -22.2% | OVCAR-5 ovarian 9.11% | OVCAR-4 ovarian 9.35% | SK-OV-3 ovarian 6.89% | IGROV1 ovarian -54.2% | OVCAR-3 ovarian -55.6%
inactive: NCI/ADR-RES ovarian 89.2%

Nc1ccc2c(c1Br)Cc1ccccc1-2
inactive: SR leukemia 93.6% | OVCAR-8 ovarian 98.6% | OVCAR-5 ovarian 94.6% | OVCAR-4 ovarian 98.6% | SK-OV-3 ovarian 95.4% | IGROV1 ovarian 108% | OVCAR-3 ovarian 99.1% | HS 578T breast 95.4% | NCI/ADR-RES ovarian 100%

CN1CCN(CCCOc2ccc3ncnc(Nc4ccc(OCc5cccc(F)c5)c(Cl)c4)c3c2)CC1
active: SR leukemia -6.49% | RPMI-8226 leukemia -24.6% | OVCAR-5 ovarian -59.4% | OVCAR-4 ovarian -19.9% | IGROV1 ovarian -34.9% | OVCAR-3 ovarian -6.29% | HS 578T breast -19.3%
inactive: SK-OV-3 ovarian 12.4% | NCI/ADR-RES ovarian 18.3%

O=[N+]([O-])c1cc([N+](=O)[O-])c(N2CCCC2)cc1NN=C(c1ccc(O)cc1)c1ccc(O)cc1
inactive: SR leukemia 77.1% | RPMI-8226 leukemia 82.2% | OVCAR-5 ovarian 38.2% | OVCAR-4 ovarian 81.6% | SK-OV-3 ovarian 39.9% | OVCAR-3 ovarian 89.8% | HS 578T breast 137% | NCI/ADR-RES ovarian 33.6%

CCOC(=O)c1sc(NC(=O)COc2cccc(/C=C3\CCc4cc(OC)ccc4C3=O)c2)nc1C
inactive: RPMI-8226 leukemia 12.6% | OVCAR-5 ovarian 98% | OVCAR-4 ovarian 73.2% | SK-OV-3 ovarian 99% | OVCAR-3 ovarian 38.2% | HS 578T breast 91.7% | NCI/ADR-RES ovarian 47.7%
active: SR leukemia -19.4%

O=C(O)c1ccc(CNS(=O)(=O)c2ccc3ccccc3c2)cc1
inactive: SR leukemia 33.4% | RPMI-8226 leukemia 112% | OVCAR-5 ovarian 115% | OVCAR-4 ovarian 98.3% | SK-OV-3 ovarian 109% | OVCAR-3 ovarian 94.9% | HS 578T breast 81% | NCI/ADR-RES ovarian 128%

O=C(N/N=C/c1cccc([N+](=O)[O-])c1)c1ccc(Br)o1
inactive: SR leukemia 134% | RPMI-8226 leukemia 85.9% | OVCAR-5 ovarian 107% | OVCAR-4 ovarian 105% | SK-OV-3 ovarian 97.7% | OVCAR-3 ovarian 111% | HS 578T breast 158% | NCI/ADR-RES ovarian 101%

Oc1ccc(/C=N/Nc2nc3ccccc3s2)c(O)c1
active: SR leukemia 6.63% | SK-OV-3 ovarian 8.68%
inactive: RPMI-8226 leukemia 37.4% | OVCAR-5 ovarian 47.1% | OVCAR-4 ovarian 21.5% | IGROV1 ovarian 22.3% | OVCAR-3 ovarian 18.6% | HS 578T breast 49.2% | NCI/ADR-RES ovarian 17.7%

CC(=O)Nc1c(Cl)cc2c(c1Cl)Cc1cc([N+](=O)[O-])ccc1-2
inactive: SR leukemia 70% | OVCAR-8 ovarian 77.7% | OVCAR-5 ovarian 117% | OVCAR-4 ovarian 81.2% | SK-OV-3 ovarian 84.4% | IGROV1 ovarian 117% | OVCAR-3 ovarian 72% | HS 578T breast 34.6% | NCI/ADR-RES ovarian 94.8%

c1ccc2nc(N/N=C3\CCCCC3C3CCCCC3)ccc2c1 (stereo unspecified)
active: SR leukemia -17.5% | RPMI-8226 leukemia -18.8%
inactive: OVCAR-5 ovarian 58% | OVCAR-4 ovarian 51.1% | SK-OV-3 ovarian 88.6% | IGROV1 ovarian 44.4% | OVCAR-3 ovarian 33.2% | NCI/ADR-RES ovarian 57.2%

COC(=O)[C@H]1[C@H]2C[C@@H]3c4[nH]c5cc(OC)ccc5c4CCN3C[C@H]2C[C@@H](OC(=O)/C=C/c2cc(OC)c(OC)c(OC)c2)[C@@H]1OC
active: SR leukemia -7.74% | OVCAR-3 ovarian -42.8%
inactive: OVCAR-8 ovarian 50.6% | OVCAR-5 ovarian 113% | OVCAR-4 ovarian 13.6% | SK-OV-3 ovarian 98.6% | IGROV1 ovarian 38.4% | HS 578T breast 69.3% | NCI/ADR-RES ovarian 49.1%

Nc1ncnc2c1CN(Cc1ccccc1)CC2
inactive: SR leukemia 94.6% | OVCAR-8 ovarian 106% | OVCAR-5 ovarian 114% | OVCAR-4 ovarian 102% | SK-OV-3 ovarian 103% | IGROV1 ovarian 118% | OVCAR-3 ovarian 129% | HS 578T breast 119% | NCI/ADR-RES ovarian 104%

Cc1cn(C(C=O)OC(C=O)CO)c(=O)[nH]c1=O (stereo unspecified)
inactive: SR leukemia 93.9% | RPMI-8226 leukemia 107% | OVCAR-5 ovarian 111% | OVCAR-4 ovarian 96.9% | SK-OV-3 ovarian 103% | IGROV1 ovarian 102% | OVCAR-3 ovarian 109% | HS 578T breast 103% | NCI/ADR-RES ovarian 107%

COC(=O)CC1=C(c2ccc([N+](=O)[O-])cc2)CCC1=O
inactive: SR leukemia 104% | OVCAR-8 ovarian 104% | OVCAR-5 ovarian 105% | OVCAR-4 ovarian 110% | SK-OV-3 ovarian 99.1% | IGROV1 ovarian 127% | OVCAR-3 ovarian 121% | HS 578T breast 114% | NCI/ADR-RES ovarian 109%

O=C1NC(=O)/C(=C\c2ccco2)S1
inactive: SR leukemia 113% | OVCAR-8 ovarian 105% | OVCAR-5 ovarian 95.9% | OVCAR-4 ovarian 121% | SK-OV-3 ovarian 97.1% | IGROV1 ovarian 114% | OVCAR-3 ovarian 106% | NCI/ADR-RES ovarian 103%

CC1CN(CC(O)c2ccc(Br)cc2)CCO1 (stereo unspecified)
inactive: SR leukemia 92.3% | OVCAR-8 ovarian 96.2% | OVCAR-5 ovarian 103% | OVCAR-4 ovarian 116% | SK-OV-3 ovarian 112% | IGROV1 ovarian 109% | OVCAR-3 ovarian 107% | NCI/ADR-RES ovarian 108%

C=C1CCC2C3(C)COC(c4ccccc4)OC3CCC2(C)C1C/C=C1/C(=O)OCC1OC(C)=O (stereo unspecified)
inactive: SR leukemia 78.2% | OVCAR-8 ovarian 41.9% | OVCAR-5 ovarian 120% | OVCAR-4 ovarian 82.3% | SK-OV-3 ovarian 131% | IGROV1 ovarian 86.8% | OVCAR-3 ovarian 100% | NCI/ADR-RES ovarian 61.3%

CC(=O)N1N=C(c2ccc(Nc3nc(NCCO)nc(NCCO)n3)cc2)CC1c1ccc(Cl)cc1 (stereo unspecified)
inactive: SR leukemia 142% | OVCAR-8 ovarian 104% | OVCAR-5 ovarian 103% | OVCAR-4 ovarian 104% | SK-OV-3 ovarian 101% | IGROV1 ovarian 99.4% | OVCAR-3 ovarian 96.4% | NCI/ADR-RES ovarian 99.8%

CS(=O)(=O)N1CCN(Cc2cc3nc(-c4cccc5[nH]ncc45)nc(N4CCOCC4)c3s2)CC1 (tested in a mixture with another compound)
inactive: SR leukemia 23.2% | OVCAR-8 ovarian 26.1% | OVCAR-5 ovarian 21.5% | OVCAR-4 ovarian 39.7% | OVCAR-3 ovarian 12.4% | NCI/ADR-RES ovarian 29.6%
active: SK-OV-3 ovarian -25.6% | IGROV1 ovarian -30.2%

Nc1ccccc1-c1ccn[nH]1
inactive: SR leukemia 99.7% | OVCAR-8 ovarian 103% | OVCAR-5 ovarian 83% | OVCAR-4 ovarian 94.7% | SK-OV-3 ovarian 92.1% | IGROV1 ovarian 84.2% | OVCAR-3 ovarian 91.6% | HS 578T breast 100% | NCI/ADR-RES ovarian 105%
